# HER2 expr 66K: inhibitors of Her2 protein expression, primary screen, SKBR-3 cells, AlphaScreen, 66K library | Receptor tyrosine-protein kinase erbB-2 (Homo sapiens), P04626 | SKBR-3 HER2 protein level, 18-24 h; active compounds read low | HER2 level % of control, % at 10 µM | 0.69% of 65,000 active | AID 645, 2007;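 active = HER2 level under 5% of the carrier-only control; inconclusive = no clear call, values can overlap the other calls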;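 note: 100% = DMSO carrier and 0% = 500 nM PU-H71 HSP90 inhibitor; lower value means stronger loss of Her2 protein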
# Cav32 inh: Cav3.2 calcium influx blockers – cell-based, Fluo-4 calcium fluorescence, FDSS, MLSMR library, primary screen; Voltage-dependent T-type calcium channel subunit alpha-1H (Homo sapiens), O95180; Cav3.2-expressing cells; active compounds read low; B-score at 10 µM; 4% of 100,000 active; AID 449739, 2010;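 active = single-dose well whose peak fluorescence ratio is a statistical outlier from its plate by either plate-standardised score or position-corrected B-score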
# M1 agonist: M1 muscarinic receptor agonists, primary screen, CHO-M1 cells, Fluo-4 calcium, agonist mode. B-score at 10 µM. Muscarinic acetylcholine receptor M1. Fluo-4 calcium fluorescence; active compounds read high. 3% of 64,000 active;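 active = fluorescence rise, raw or as B-score row- and column-corrected plate score, outside the 99.7% band of its plate's samples, either direction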
# M1 antag: antagonists of rat M1 muscarinic receptor; CHO-M1 cells, Fluo-4 calcium, ACh EC80 antagonist mode; active compounds read low; AID 628, 2007; 3.4% of 64,000 active; B-score at 10 µM;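 active = calcium fluorescence response, raw or row-and-column corrected B-score, differing from the plate sample mean either way at a set confidence level, mostly lower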
# PLAP activator: PLAP enzyme activators, biochemical, luminescence, HTS | Alkaline phosphatase, placental type (Homo sapiens), P05187 | purified PLAP enzyme, luminescent substrate read-out; active compounds read high | activation fold at 20 µM | 1.2% of 96,000 active | AID 696, 2007; in the data active = activation fold above about 2
# M1 agonist conf: rat M1 muscarinic receptor agonists, confirmation, CHO-M1 cells, Fluo-4 calcium, duplicate retest; 19% of 1,700 active; fluorescence change (max-min) at 10 µM; AID 1488, 2009; Fluo-4 calcium fluorescence, agonist mode; actives lie on both sides; shares compounds with M1 agonist;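 active = fluorescence change differs from the solvent-only DMSO control mean at a set confidence level in both duplicate runs; inconclusive = differs from solvent-only control mean in just one of two runs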;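 note: an EC20 dose of acetylcholine follows compound addition during the same imaging run; raw fluorescence intensity difference in instrument units with no normalization to controls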
# M4 ag counter: agonist activity at rat M4 receptor, confirmation, counter-screen for M1 allosteric modulator project, cell-based, agonist mode | CHO M4/Gqi5 cells, Fluo-4 calcium fluorescence; actives lie on both sides | 9% of 1,700 active | shares compounds with M1 agonist | fluorescence change (max-min) at 10 µM | AID 1741, 2009;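 active = fluorescence change differing from the plate's solvent-only control wells at 99.7% confidence in both duplicates, whether higher or lower; inconclusive = differs from solvent controls in only one of two duplicates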
# An asterisk follows results filed as active; u = inconclusive; x = no result shown. Sampled rows, rich in hits. Any-hit rate of the full collection: about 7.9%.
SMILES,HER2 expr 66K,Cav32 inh,M1 agonist,M1 antag,PLAP activator,M1 agonist conf,M4 ag counter
O=C(CN(Cc1ccco1)C(=O)Cn1nnc(-c2ccc(F)cc2)n1)NC1CCCC1,98,x,-1.1,-0.19,1.1,x,x
CCOC(=O)C1CCCN(c2c(NCCc3ccc(S(N)(=O)=O)cc3)c(=O)c2=O)C1 (centres undefined),106,1.2,2.3*,-1.2,0.8,-11,-14
COc1cc(CC2COC(c3ccc(O)c(OC)c3)C2COC(C)=O)ccc1O (centres undefined),x,-0.22,x,x,x,x,x
Cc1cccc2cc3c(NC(=O)C(C)C)nn(C)c3nc12,144,-0.26,12*,-15*,1,-16,-52
COC(=O)c1ccc(NC(=O)Cn2nc(-c3ccncc3)nc2SCC(=O)Nc2nccs2)cc1,x,-0.63,x,x,1,x,x
O=C(Nc1ccccc1)N1CCN(c2nc3ccccc3s2)CC1,73,-3,4.7*,1.2,0.8,-5.8,-13
COc1ccc(CNC(=O)Cc2nn(C)c(=O)c3ccccc23)cc1,77,0.75,11*,-0.48,0.9,8.4,3.6
CCOC(=O)c1nnn(-c2nonc2N)c1CN1CCc2ccccc2C1,73,-2.1,-2.7*,0.22,0.9,-27*,u
Cc1ccsc1C1C=C(c2cccc(Br)c2)Nc2ncnn21 (centres undefined),49,-4.6,34*,-0.92,1.1,836*,793*
CCCCOC(=O)C(C#N)c1nc2ccccc2nc1N1CCN(Cc2ccc3c(c2)OCO3)CC1 (centres undefined),-55*,0.13,14*,-0.23,1,31,6.1
c1ccc(-c2nc(CSc3n[nH]c(-c4cccs4)n3)cs2)cc1,x,-5.1,x,x,1.6,x,x
COc1ccccc1N1CCN(C(=O)CCCC2=NS(=O)(=O)c3ccccc3N2)CC1,65,x,3.2*,-0.0014,1.1,-22*,-54
C=CCn1c(SCc2c(C)noc2C)nc2ccccc2c1=O,x,0.29,x,x,1.6,x,x
Cc1cc(CCN2CCC(=O)NC2=O)ccc1OC(C)C,76,0.22,-0.11,0.2,1,x,x
COc1ccc(Cl)cc1-c1nc(-c2ccc(NC(=O)c3ccncc3)cc2)no1,51,0.036,-0.096,0.15,x,x,x
CCOC(=O)C1=C(C)C(c2ccccc2OC)NC(=S)N1 (centres undefined),x,0.26,x,x,1.1,x,x
Cc1cccc(NCN2C(=O)c3ccccc3C2=O)c1,x,0.71,x,x,1.1,x,x
COc1ccc(CNc2nc3c(c(=O)n(Cc4ccc(Br)cc4)c(=O)n3C)n2C)cc1,56,-2.1,3.4*,-0.25,1.7,-6.3,-8.3
Cc1occc1-c1nnc(SCC(=O)Nc2nccs2)n1CCc1ccccc1,103,-3,-0.05,-0.12,1.3,x,x
CCCNc1nc(Nc2ccc(C)cc2)nc(N2CCCC2)n1,x,-3,x,x,1,x,x
COc1ccc(-c2noc(-c3ccccc3C(=O)NCc3ccco3)n2)cc1OC,131,x,4.7*,-0.24,0.8,-15,-27
O=S(=O)(Nc1ncn[nH]1)c1ccc(Cl)cc1,x,x,x,x,1.2,x,x
CCOC(=O)c1c(C)oc2c1c(C=NCc1ccccn1)c(O)c1ccccc12,34,x,7.1*,-0.95,1.2,28,-18
Cc1ccc(-c2nnc(N3CCN(c4ccccn4)CC3)c3ccccc23)cc1,76,x,2*,-3.5*,0.9,u,-53
COc1ccccc1N(C)S(=O)(=O)c1ccc(C(=O)OCC(=O)NCc2ccco2)cc1,94,-1.2,6.9*,-0.65,1.1,-19,-38
SMILES,HER2 expr 66K,Cav32 inh,M1 agonist,M1 antag,PLAP activator,M1 agonist conf,M4 ag counter
Cc1cc(OCC(=O)Nc2ccc3c(c2)OCCO3)ccc1Cl,112,-1,0.91,-0.26,0.8,x,x
O=C(c1cnc(N2CCN(c3ncccn3)CC2)c2ccccc12)N1CCN(c2ccccn2)CC1,68,-0.38,12*,-1.3,1.2,-10,-12
COC(=O)c1c(NC(=O)C2(C)Cc3ccccc3C(=O)O2)sc2c1CCCC2 (centres undefined),x,-0.31,x,x,0.9,x,x
CCOc1ccc(C2=CS/C(=C(\C#N)c3nnc4n3CCCCC4)N2CC)cc1,81,-0.17,3.8*,-0.056,1.4,-18,-38
CCCc1[nH]nc2c1C(CCc1ccccc1)C(C#N)=C(N)O2 (centres undefined),63,-0.22,2.7*,0.095,1.2,u,-24
COc1ccc(OC)c(N(CC(=O)Nc2ccc3c(c2)OCO3)S(=O)(=O)c2ccccc2)c1,60,-2.4,2.8*,0.5,1.6,u,u
O=C1C(Cl)=C(NCC2CCCO2)C(=O)N1CCc1ccccc1 (centres undefined),80,-1.1,-0.95,0.91,1.1,x,x
CN(C)c1nc(SCCOC(=O)COc2ccc(Cl)cc2Cl)nc(N(C)C)n1,63,x,2*,-1.2,1.1,11,u
COc1ccc(C2C(C(=O)NCC3CCCO3)c3cc(OC)c(OC)cc3C(=O)N2C)cc1OC (centres undefined),170,0.07,-0.036,0.58,1.5,x,x
CCOC(=O)N1CCN(C(=O)CCCOc2ccccc2)CC1,73,0.015,0.91,-0.12,1.2,x,x
COc1ccc2c(C=Nc3c(C)n(C)n(-c4ccccc4)c3=O)c(O)n(Cc3ccco3)c(=O)c2c1,98,-1.1,9.5*,-2.2*,1.1,11,-8.7
CCOC(=O)C1=C(c2ccccc2)N(C)C(=O)NC1c1ccc(OC(F)F)c(OC)c1 (centres undefined),81,-8.6*,-1.1,0.19,1.2,x,x
COc1ccc(OC)c(NC(=O)CN(c2ccc(C)cc2)S(=O)(=O)c2c(C)noc2C)c1,68,-1.9,0.034,-0.25,0.9,x,x
O=C1CSC(c2nn(-c3ccccc3)cc2-c2cc3ccccc3oc2=O)N1Cc1ccco1 (centres undefined),90,-1.7,3.2*,-0.25,1.4,11,-38
CCNC(=O)n1nccc1C(C)Oc1ccc(Cl)cc1 (centres undefined),x,-1.2,x,x,0.9,x,x
Cc1ccc2[nH]c(=O)c(CN(CCc3ccccc3)C(=O)N3CCOCC3)cc2c1,98,x,14*,-0.34,1.6,-7.9,u
O=C(c1ccco1)N1CCN(C(c2cccs2)c2nnnn2C2CCCC2)CC1 (centres undefined),x,0.16,x,x,1.4,x,x
CCn1c(SCC(=O)NCc2ccc3c(c2)OCO3)nnc1-c1cccs1,88,1.3,1.1,0.52,0.8,x,x
CCOc1cc(-c2ccc(N)c(OCC)c2)ccc1N,51,-5.4*,36*,0.077,1,249*,211*
C=CCn1c(CNc2ccccc2)nnc1SCC(=O)N/N=C/c1ccccc1O,x,-3.2,x,x,1.8,x,x
